# Legend:
# Experiment in all cases: DAPPL (digital affinity profiling via proximity ligation, sequencing); 10 mM Tris-HCl pH 7.5, 50 mM NaCl, 1 mM DTT, 4% glycerol, room temperature, 30 min; GST-TFs on glutathione beads, 16-mer random dsDNA library, 0.1% formaldehyde crosslink after washing; high values mean tight binding
# [1] = target: T1, FEV (Homo sapiens, UniProt Q99581 1-238); details: protein: recombinant; tags: N-terminal GST; dsDNA, one strand shown
# T1 sequence: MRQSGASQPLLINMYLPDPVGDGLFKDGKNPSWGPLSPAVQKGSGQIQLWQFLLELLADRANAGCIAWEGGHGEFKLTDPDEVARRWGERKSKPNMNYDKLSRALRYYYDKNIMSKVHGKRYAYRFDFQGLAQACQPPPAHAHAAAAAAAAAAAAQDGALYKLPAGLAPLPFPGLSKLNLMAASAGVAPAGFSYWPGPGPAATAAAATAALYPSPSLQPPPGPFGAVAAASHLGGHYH
# Outline: (§1)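 Pools of DNA-barcoded human transcription factors, expressed in yeast as GST fusions on glutathione beads and combined with a tag-only sample, were incubated with 200 nmole of a 16-mer random double-stranded DNA library. Incubation took 30 min at room temperature in Tris/NaCl/DTT/glycerol buffer and was followed by washing, 0.1% formaldehyde crosslinking, proximity ligation (BsaI/T4 ligase, 1 h, 37 °C), PCR amplification and sequencing on an Illumina NextSeq500. Binding signal is the ratio of a hexamer's read frequency for a factor to its frequency for the tag-only sample.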
# [2] = target: ETV5 (Homo sapiens, UniProt P41161 1-510); details: protein: recombinant; tags: N-terminal GST; dsDNA, one strand shown
# Chain of ETV5 (P41161 whole entry): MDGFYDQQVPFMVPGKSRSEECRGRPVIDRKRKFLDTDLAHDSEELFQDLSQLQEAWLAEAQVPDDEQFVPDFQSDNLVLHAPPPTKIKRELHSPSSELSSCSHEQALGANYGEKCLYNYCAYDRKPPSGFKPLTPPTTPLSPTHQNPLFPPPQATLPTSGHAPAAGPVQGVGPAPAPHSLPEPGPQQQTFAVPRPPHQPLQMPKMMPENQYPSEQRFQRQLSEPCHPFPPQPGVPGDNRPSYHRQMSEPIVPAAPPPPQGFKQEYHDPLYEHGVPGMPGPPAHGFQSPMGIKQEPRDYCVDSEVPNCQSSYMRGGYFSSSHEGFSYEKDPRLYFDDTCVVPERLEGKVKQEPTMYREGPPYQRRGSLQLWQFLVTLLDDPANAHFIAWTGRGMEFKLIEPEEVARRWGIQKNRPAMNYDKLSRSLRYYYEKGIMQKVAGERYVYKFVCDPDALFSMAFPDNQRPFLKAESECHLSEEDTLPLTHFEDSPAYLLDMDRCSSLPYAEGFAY
# Outline: as §1
# [3] = target: HSF1 (Homo sapiens, UniProt Q00613 1-529); details: protein: recombinant; tags: N-terminal GST; chain copies: 3; dsDNA, one strand shown
# Chain of HSF1 (Q00613 whole entry): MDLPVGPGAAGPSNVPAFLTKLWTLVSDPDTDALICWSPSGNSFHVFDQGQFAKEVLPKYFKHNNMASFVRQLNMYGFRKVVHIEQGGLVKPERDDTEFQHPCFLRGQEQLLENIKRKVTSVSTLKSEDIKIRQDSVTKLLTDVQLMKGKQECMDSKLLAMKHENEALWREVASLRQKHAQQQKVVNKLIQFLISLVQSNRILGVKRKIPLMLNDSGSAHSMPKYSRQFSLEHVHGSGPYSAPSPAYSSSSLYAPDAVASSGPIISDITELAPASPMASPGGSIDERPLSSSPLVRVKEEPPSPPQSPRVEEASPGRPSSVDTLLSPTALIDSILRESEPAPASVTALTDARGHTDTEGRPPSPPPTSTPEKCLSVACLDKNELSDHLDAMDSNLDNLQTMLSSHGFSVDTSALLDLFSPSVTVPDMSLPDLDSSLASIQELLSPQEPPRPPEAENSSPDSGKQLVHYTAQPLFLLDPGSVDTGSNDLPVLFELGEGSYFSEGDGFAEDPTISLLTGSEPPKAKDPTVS
# Outline: as §1
# [4] = target: T2, SPIC (Homo sapiens, UniProt Q8N5J4 1-248); details: protein: recombinant; tags: N-terminal GST; dsDNA, one strand shown
# T2 sequence: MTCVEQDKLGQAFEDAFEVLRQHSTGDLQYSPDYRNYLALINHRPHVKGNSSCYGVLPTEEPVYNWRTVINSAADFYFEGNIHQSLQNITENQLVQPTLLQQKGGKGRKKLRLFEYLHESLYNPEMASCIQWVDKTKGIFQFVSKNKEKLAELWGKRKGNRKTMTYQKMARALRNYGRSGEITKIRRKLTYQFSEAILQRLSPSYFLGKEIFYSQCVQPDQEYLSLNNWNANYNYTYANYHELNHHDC
# Outline: as §1
# [5] = target: ELF4 (Homo sapiens, UniProt Q99607 1-663); details: protein: recombinant; tags: N-terminal GST; dsDNA, one strand shown
# Chain of ELF4 (Q99607 whole entry): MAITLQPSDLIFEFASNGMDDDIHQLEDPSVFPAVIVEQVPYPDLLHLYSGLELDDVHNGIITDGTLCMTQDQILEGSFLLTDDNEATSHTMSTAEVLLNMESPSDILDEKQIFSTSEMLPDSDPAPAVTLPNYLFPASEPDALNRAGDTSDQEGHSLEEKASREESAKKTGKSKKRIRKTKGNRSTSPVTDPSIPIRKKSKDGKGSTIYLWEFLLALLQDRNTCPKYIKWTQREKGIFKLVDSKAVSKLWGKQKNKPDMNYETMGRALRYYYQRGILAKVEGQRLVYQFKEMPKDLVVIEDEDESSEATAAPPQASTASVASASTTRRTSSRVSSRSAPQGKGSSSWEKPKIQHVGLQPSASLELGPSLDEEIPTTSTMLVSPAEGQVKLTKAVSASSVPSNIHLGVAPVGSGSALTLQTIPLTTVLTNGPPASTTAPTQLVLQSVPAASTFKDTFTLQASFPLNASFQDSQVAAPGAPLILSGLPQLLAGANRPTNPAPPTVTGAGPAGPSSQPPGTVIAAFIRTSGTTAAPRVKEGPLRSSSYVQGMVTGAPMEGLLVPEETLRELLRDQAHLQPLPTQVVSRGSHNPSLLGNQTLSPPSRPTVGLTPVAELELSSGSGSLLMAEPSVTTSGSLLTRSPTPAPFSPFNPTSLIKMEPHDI
# Outline: as §1
# [6] = target: T3, ELK4 (Homo sapiens, UniProt P28324-2 1-405); details: protein: recombinant; tags: N-terminal GST; dsDNA, one strand shown
# T3 sequence: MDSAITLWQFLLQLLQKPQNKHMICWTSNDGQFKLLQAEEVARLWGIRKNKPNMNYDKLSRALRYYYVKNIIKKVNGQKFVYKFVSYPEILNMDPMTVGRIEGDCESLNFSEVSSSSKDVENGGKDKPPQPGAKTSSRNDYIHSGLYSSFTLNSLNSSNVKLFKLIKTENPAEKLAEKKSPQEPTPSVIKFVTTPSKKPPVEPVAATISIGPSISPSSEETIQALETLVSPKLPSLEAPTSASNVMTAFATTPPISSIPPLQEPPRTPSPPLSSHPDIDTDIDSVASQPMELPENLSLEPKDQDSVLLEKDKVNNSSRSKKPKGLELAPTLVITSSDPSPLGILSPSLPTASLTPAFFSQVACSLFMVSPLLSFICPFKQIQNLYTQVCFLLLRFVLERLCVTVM
# Outline: as §1
# [7] = target: T4, ETV2 (Homo sapiens, UniProt O00321 1-342); details: protein: recombinant; tags: N-terminal GST; dsDNA, one strand shown
# T4 sequence: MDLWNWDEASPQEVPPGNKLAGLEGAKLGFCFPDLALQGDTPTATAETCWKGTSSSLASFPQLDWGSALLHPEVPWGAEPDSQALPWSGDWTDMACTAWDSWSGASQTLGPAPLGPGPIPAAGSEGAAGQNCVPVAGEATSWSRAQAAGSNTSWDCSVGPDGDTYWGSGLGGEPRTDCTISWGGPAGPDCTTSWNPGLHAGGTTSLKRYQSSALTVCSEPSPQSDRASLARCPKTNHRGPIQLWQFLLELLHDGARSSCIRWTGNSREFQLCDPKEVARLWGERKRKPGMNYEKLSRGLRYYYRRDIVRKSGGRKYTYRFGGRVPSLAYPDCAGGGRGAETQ
# Outline: as §1
# [8] = target: T5, ELF3 (Homo sapiens, UniProt P78545 1-371); details: protein: recombinant; tags: N-terminal GST; dsDNA, one strand shown
# T5 sequence: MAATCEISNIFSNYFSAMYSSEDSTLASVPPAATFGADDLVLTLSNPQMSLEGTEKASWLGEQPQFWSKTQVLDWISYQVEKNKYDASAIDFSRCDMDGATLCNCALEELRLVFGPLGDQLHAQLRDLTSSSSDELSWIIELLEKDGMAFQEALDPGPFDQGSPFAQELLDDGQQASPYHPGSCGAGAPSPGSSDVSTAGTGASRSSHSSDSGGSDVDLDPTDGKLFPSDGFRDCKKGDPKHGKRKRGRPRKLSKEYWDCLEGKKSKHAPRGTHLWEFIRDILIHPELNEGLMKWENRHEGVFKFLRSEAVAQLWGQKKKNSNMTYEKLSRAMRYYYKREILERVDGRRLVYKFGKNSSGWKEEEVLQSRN
# Outline: as §1
# [9] = target: CRX (Homo sapiens, UniProt O43186 1-299); details: protein: recombinant; tags: N-terminal GST; dsDNA, one strand shown
# Chain of CRX (O43186 whole entry): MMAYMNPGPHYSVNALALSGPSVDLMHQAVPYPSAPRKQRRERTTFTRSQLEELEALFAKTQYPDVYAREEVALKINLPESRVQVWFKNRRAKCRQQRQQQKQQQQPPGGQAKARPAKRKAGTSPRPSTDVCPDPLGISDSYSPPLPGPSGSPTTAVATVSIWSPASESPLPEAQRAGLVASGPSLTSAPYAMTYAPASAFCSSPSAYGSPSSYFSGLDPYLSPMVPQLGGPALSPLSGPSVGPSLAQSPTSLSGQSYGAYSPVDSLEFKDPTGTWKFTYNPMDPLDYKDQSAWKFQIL
# Outline: as §1
# [10] = target: ETV1 (Homo sapiens, UniProt P50549 1-477); details: protein: recombinant; tags: N-terminal GST; dsDNA, one strand shown
# Chain of ETV1 (P50549 whole entry): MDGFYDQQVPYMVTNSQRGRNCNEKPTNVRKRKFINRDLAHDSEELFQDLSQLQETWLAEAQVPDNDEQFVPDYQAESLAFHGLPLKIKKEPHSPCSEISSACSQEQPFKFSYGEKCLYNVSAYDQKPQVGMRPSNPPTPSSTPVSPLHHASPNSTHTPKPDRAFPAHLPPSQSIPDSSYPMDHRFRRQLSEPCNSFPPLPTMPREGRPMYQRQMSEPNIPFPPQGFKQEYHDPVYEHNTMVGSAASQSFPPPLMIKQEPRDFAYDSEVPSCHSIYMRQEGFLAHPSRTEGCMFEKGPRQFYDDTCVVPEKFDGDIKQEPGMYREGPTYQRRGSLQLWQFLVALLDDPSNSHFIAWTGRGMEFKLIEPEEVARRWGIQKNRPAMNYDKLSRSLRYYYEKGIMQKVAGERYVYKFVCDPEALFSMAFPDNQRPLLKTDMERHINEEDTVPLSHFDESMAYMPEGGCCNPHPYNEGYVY
# Outline: as §1
# [11] = target: T6, ERF (Homo sapiens, UniProt P50548 1-548); details: protein: recombinant; tags: N-terminal GST; dsDNA, one strand shown
# T6 sequence: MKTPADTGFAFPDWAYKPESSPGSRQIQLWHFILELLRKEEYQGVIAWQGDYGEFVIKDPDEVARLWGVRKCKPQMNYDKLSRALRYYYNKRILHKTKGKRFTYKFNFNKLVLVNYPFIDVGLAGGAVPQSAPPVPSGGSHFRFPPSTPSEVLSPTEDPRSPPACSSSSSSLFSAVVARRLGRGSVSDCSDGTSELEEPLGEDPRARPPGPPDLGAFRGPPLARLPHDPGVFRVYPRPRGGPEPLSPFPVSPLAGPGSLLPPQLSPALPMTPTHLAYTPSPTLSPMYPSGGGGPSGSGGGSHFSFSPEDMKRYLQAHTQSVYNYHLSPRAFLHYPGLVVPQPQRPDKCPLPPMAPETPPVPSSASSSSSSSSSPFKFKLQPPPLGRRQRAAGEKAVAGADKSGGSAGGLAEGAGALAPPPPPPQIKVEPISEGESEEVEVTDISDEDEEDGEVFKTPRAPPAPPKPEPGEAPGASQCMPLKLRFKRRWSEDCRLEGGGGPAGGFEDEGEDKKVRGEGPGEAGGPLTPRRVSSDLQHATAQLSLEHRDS
# Outline: as §1
# [12] = target: T7, ETV3L (Homo sapiens, UniProt Q6ZN32 1-361); details: protein: recombinant; tags: N-terminal GST; dsDNA, one strand shown
# T7 sequence: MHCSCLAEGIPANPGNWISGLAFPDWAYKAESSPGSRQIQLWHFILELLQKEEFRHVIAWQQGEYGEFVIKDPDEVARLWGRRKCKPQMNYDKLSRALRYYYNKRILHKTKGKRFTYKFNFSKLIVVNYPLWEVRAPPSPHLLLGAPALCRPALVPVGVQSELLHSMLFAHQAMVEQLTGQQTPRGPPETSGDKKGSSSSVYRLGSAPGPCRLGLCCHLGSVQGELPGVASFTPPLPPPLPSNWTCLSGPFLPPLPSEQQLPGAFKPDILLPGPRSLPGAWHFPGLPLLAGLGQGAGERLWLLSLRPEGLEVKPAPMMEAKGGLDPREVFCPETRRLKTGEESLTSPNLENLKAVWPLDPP
# Outline: as §1
# [13] = target: T8, ETS2 (Homo sapiens, UniProt P15036 1-469); details: protein: recombinant; tags: N-terminal GST; dsDNA, one strand shown
# T8 sequence: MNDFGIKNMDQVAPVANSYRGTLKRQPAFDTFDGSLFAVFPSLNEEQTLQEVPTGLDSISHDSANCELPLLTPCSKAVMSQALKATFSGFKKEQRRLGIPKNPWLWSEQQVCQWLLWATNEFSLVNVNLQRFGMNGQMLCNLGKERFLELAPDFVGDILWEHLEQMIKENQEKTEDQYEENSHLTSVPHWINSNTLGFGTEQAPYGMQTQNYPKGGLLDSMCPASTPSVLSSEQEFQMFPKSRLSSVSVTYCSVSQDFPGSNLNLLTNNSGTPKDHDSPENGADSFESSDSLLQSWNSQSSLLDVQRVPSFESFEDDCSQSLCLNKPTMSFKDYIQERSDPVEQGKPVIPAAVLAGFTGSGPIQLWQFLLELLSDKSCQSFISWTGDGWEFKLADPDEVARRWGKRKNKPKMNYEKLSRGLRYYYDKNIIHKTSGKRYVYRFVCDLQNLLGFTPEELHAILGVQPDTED
# Outline: as §1
# [14] = target: T9, SPDEF (Homo sapiens, UniProt O95238 1-335); details: protein: recombinant; tags: N-terminal GST; dsDNA, one strand shown
# T9 sequence: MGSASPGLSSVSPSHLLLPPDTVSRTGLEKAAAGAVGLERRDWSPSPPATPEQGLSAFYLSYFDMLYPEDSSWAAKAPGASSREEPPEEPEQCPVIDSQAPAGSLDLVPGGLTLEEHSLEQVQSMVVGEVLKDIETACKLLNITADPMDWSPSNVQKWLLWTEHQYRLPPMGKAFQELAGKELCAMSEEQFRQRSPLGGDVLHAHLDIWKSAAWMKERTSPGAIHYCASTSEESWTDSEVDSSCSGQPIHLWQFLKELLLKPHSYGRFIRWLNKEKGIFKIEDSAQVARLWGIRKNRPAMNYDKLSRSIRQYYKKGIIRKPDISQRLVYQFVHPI
# Outline: as §1
# [15] = target: T10, ETV7 (Homo sapiens, UniProt Q9Y603 1-341); details: protein: recombinant; tags: N-terminal GST; dsDNA, one strand shown
# T10 sequence: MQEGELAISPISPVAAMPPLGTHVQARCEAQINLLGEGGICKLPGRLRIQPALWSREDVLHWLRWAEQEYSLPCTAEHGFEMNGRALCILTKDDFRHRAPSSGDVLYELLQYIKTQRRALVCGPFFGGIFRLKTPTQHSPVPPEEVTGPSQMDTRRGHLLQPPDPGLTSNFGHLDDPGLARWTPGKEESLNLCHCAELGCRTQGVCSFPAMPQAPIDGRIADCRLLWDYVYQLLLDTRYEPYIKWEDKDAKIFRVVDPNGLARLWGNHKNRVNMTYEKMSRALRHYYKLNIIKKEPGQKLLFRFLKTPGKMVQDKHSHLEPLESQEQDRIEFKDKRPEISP
# Outline: as §1
# [16] = target: T11, ELF5 (Homo sapiens, UniProt Q9UKW6-2 1-255); details: protein: recombinant; tags: N-terminal GST; dsDNA, one strand shown
# T11 sequence: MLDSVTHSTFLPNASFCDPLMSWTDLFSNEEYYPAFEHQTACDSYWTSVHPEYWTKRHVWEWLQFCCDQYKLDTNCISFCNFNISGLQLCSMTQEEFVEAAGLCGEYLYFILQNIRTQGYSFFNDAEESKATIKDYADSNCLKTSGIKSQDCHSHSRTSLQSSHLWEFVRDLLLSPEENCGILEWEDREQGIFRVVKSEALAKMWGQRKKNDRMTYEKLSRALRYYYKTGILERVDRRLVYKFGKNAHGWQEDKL
# Outline: as §1
# [17] = target: ETV6 (Homo sapiens, UniProt P41212 1-452); details: protein: recombinant; tags: N-terminal GST; dsDNA, one strand shown
# Chain of ETV6 (P41212 whole entry): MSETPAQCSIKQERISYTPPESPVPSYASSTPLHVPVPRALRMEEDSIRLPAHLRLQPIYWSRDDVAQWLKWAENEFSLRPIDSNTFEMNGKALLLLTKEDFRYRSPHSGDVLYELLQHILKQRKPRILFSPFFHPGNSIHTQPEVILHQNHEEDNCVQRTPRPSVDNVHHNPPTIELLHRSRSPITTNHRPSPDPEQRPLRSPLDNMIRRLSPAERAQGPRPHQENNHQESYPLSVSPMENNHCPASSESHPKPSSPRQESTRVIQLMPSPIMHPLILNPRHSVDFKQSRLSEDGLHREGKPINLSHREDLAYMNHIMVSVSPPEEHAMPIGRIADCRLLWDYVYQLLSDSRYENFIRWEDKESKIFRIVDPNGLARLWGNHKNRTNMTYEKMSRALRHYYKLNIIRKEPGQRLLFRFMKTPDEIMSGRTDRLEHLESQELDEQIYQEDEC
# Outline: as §1
# [18] = target: T12, ETV3 (Homo sapiens, UniProt P41162-2 1-143); details: protein: recombinant; tags: N-terminal GST; dsDNA, one strand shown
# T12 sequence: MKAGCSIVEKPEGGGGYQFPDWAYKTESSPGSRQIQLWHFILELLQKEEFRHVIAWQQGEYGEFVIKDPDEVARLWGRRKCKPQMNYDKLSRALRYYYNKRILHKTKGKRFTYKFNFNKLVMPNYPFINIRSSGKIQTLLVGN
# Outline: as §1
Sequence,binding signal [1],binding signal [2],binding signal [3],binding signal [4],binding signal [5],binding signal [6],binding signal [7],binding signal [8],binding signal [9],binding signal [10],binding signal [11],binding signal [12],binding signal [13],binding signal [14],binding signal [15],binding signal [16],binding signal [17],binding signal [18]
GCAAAT,"1.08 fold enrichment (6-mer frequency, TF over GST control)","1.1 fold enrichment (6-mer frequency, TF over GST control)","1.08 fold enrichment (6-mer frequency, TF over GST control)","1.17 fold enrichment (6-mer frequency, TF over GST control)","1.04 fold enrichment (6-mer frequency, TF over GST control)","1.02 fold enrichment (6-mer frequency, TF over GST control)","1.06 fold enrichment (6-mer frequency, TF over GST control)","1.17 fold enrichment (6-mer frequency, TF over GST control)","1.08 fold enrichment (6-mer frequency, TF over GST control)","1.11 fold enrichment (6-mer frequency, TF over GST control)","1.11 fold enrichment (6-mer frequency, TF over GST control)","1.05 fold enrichment (6-mer frequency, TF over GST control)","1.01 fold enrichment (6-mer frequency, TF over GST control)","1.11 fold enrichment (6-mer frequency, TF over GST control)","1.04 fold enrichment (6-mer frequency, TF over GST control)","1.01 fold enrichment (6-mer frequency, TF over GST control)","1 fold enrichment (6-mer frequency, TF over GST control)",
GATCCC,"1.18 fold enrichment (6-mer frequency, TF over GST control)","1.13 fold enrichment (6-mer frequency, TF over GST control)","1.22 fold enrichment (6-mer frequency, TF over GST control)","1.22 fold enrichment (6-mer frequency, TF over GST control)","1.26 fold enrichment (6-mer frequency, TF over GST control)","1.2 fold enrichment (6-mer frequency, TF over GST control)","1.23 fold enrichment (6-mer frequency, TF over GST control)","1.18 fold enrichment (6-mer frequency, TF over GST control)","1.32 fold enrichment (6-mer frequency, TF over GST control)","1.22 fold enrichment (6-mer frequency, TF over GST control)","1.3 fold enrichment (6-mer frequency, TF over GST control)","1.2 fold enrichment (6-mer frequency, TF over GST control)","1.11 fold enrichment (6-mer frequency, TF over GST control)","1.27 fold enrichment (6-mer frequency, TF over GST control)",,"1.1 fold enrichment (6-mer frequency, TF over GST control)","1.12 fold enrichment (6-mer frequency, TF over GST control)","1.11 fold enrichment (6-mer frequency, TF over GST control)"

# Reference: PMC7862700, “An all-to-all approach to the identification of sequence-specific readers for epigenetic DNA modifications on cytosine”
